Data as given in PubChem BioAssay AID504339 (National Center for Advancing Translational Sciences (NCATS), 2011).
Among all 390,000 compounds or so, about 17,000 (4.4%) were called active. Roughly 8% stayed inconclusive and do not appear here. Calls come from the whole dose curve; as a rule, active = well fitted inhibition curve with a large enough effect; inconclusive = small, poorly fitted or top-dose-only effect; inactive = no such curve, though single readings can be large or run the other way. Shown is part of a subset that was picked to be rich in actives.

target: Lysine-specific demethylase 4A (Homo sapiens) (UniProt O75164); assay: qHTS Assay for Inhibitors of JMJD2A-Tudor Domain; conditions: AlphaScreen JMJD2A-Tudor / H3K4me3 peptide binding; series mostly up to 114 µM; activity change, negative = inhibition: at the top concentration; note: nearly all actives have a fitted effect of over 50% in size
% is set by controls: 0 for no effect and ±100 for the full control effect; potency is the fitted concentration of half-maximal effect.

Sequence of Lysine-specific demethylase 4A (Homo sapiens) (O75164 whole entry, looked up, the tested form may be a part): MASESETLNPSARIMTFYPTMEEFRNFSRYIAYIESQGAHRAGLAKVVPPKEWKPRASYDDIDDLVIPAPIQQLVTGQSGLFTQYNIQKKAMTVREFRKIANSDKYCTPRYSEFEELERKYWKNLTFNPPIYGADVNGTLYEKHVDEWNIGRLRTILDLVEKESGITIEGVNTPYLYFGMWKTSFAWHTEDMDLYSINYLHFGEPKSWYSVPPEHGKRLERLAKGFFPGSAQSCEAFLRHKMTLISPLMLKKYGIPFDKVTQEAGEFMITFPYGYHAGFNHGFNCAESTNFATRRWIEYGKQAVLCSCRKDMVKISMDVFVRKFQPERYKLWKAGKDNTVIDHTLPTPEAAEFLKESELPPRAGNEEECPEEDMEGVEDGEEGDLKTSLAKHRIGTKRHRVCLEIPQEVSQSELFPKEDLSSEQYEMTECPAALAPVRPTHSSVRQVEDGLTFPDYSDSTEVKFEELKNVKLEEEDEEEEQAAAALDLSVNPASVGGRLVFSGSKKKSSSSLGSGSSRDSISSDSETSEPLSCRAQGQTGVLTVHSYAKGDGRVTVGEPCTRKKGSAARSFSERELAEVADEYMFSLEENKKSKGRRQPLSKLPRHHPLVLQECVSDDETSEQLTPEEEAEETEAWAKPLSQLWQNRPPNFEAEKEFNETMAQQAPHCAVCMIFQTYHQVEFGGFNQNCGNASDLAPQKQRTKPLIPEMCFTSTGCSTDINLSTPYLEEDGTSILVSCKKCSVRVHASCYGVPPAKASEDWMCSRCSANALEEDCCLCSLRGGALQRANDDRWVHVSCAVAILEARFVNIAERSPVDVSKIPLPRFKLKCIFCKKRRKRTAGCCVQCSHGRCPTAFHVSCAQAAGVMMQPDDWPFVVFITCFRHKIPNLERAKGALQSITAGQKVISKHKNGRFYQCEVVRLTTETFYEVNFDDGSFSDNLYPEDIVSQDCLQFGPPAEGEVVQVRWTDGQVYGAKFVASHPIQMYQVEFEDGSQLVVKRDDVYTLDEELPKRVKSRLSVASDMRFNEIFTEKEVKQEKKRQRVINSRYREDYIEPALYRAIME

Activity change, negative = inhibition, inactive:
O=C(NC1=NCCS1)[C@H](Cc1ccccc1)N1C(=O)c2ccccc2C1=O -19.4%, CCOc1ccccc1C(=O)Nc1ccc(S(=O)(=O)N2CCCCC2c2cccnc2)cc1 (configuration not stated) -15.2%, N#Cc1c(-c2ccc(Cl)cc2)c2c([nH]c1=S)CCCC2 -20.6%, COc1ccc(S(=O)(=O)NCC(=O)NC2CC2)cc1OC -9.62%, Cc1cc(C)cc(NC(=O)CSc2nc(=O)n(CCN3CCOCC3)c3c2CCC3)c1 -23.1%, Cc1cc(C)c(OCC(=O)N(Cc2cccs2)C2CCS(=O)(=O)C2)c(C)c1 (configuration not stated) -18.9%, CC(=O)c1ccc(NC(=O)C2CC(=O)Nc3nc4ccccc4n32)cc1 (configuration not stated) -17.3%, CCn1cc(C(=O)OCC(=O)Nc2cc(C)cc(C)c2)c(=O)c2ccc(C)nc21 -10.6%, CN1CCN(CCC(=O)N/N=C/C=C2\N(C)c3ccccc3C2(C)C)CC1 -34.9%, Cn1c(SCC(=O)C(C)(C)C)nnc1-c1ccccn1 1.05%, CCNC(=O)CC1C(=O)N(c2ccc(F)cc2)C(=O)N1Cc1ccc(C)cc1 (configuration not stated) -9.6%, CCc1ccccc1OCCSc1nc(-c2cccs2)nc2cc(=O)[nH]n12 -14.3%, Oc1ccccc1-c1nc2ccc(Cl)cn2c1Nc1ccc2c(c1)OCCO2 -10.3%, Cc1ccc(OCC(=O)Nc2ccc(OCc3cc(=O)n4c(C)csc4n3)cc2)cc1C -23.8%, CC1CCCCN1S(=O)(=O)c1ccc(C(=O)Nc2nnc(-c3cccs3)o2)cc1 (configuration not stated) -1.53% [at 11.4 µM], COc1cccc(NC(=O)c2nn(C34CC5CC(CC(C5)C3)C4)cc2[N+](=O)[O-])c1 -9.43%, O=C(CN1CCOCC1)Nc1cccc([N+](=O)[O-])c1 -4.93%, COc1ccc(-c2noc(CCC(=O)N(C)c3ccccc3C)n2)cc1 -3.42%, CC(=O)c1c(C)n(-c2ccc(C)cc2)c2ccc(O)cc12 -2.04%, COC(=O)c1ccccc1NC(=O)Cn1c(=O)n(-c2cccc(C(F)(F)F)c2)c(=O)c2c(C)c(C)sc21 -10.6%, CCc1ccc(OCC(=O)N(Cc2ccccc2)C2CCS(=O)(=O)C2)cc1 (configuration not stated) -8.83%, CCCn1c(NCc2ccccc2F)nc2ccccc21 4.36%, CCOc1ccc(NC(=O)c2cc(S(=O)(=O)N3CCCC3)c[nH]2)cc1 -31.9%, O=c1cc(CCl)nc2scc(-c3ccccc3)n12 -28.9%, COc1ccc(CNC(=O)CSCc2nc(-c3ccccc3F)oc2C)cc1 -6.4%, O=C(CN1C(=O)c2cccc3cccc(c23)C1=O)N1CCCCC1 -7.05%, CCN1CCN(Cc2c(O)ccc3oc(C)c(C(=O)Nc4ccc(C)cc4C)c23)CC1 -20.1%, CCOc1ccc(-c2nonc2NC(=O)c2oc3ccc(CC)cc3c2C)cc1 -12.6%, COc1cc(C(=O)N2CCC(c3ccncc3)CC2)cc(OC)c1OC 8.67%, Cc1ccc(Nc2ccc3cc(S(=O)(=O)N4CCCCC4)ccc3n2)cc1F 48.7%, O=S(=O)(Nc1cc(Cl)ccc1N1CCOCC1)c1ccccc1Cl -6.21%, Cc1ccc(S(=O)(=O)N2CCN(C(=O)N3CCOCC3)CC2)c(C)c1 -0.328%, CCOc1ccc(S(=O)(=O)c2cn(Cc3ccccc3)c3ccc(OCC)cc3c2=O)cc1 -4.3%, CC(C)C[C@H](NC(=O)N1CC(=O)Nc2ccccc21)C(=O)N[C@H](Cc1ccccc1)C(=O)O -19%, O=C(Nc1ccc(S(=O)(=O)Nc2ccccn2)cc1)c1ccccc1 4.86%, C/C=C/c1ccc(OCCOc2ccc(C=O)cc2OC)c(OC)c1 10.4%, CCOC(=O)CNC(=O)c1cc2c(=O)n3cccc(C)c3nc2s1 6.48%, O=C(CC1Oc2ccccc2NC1=O)NCc1ccc(F)cc1 (configuration not stated) 3.64%, O=C(Cn1ncn2nc(-c3cccs3)cc2c1=O)NCc1cccc(Br)c1 0%, COc1ccc(/C=C2\CCc3ccccc3C2=O)c(OC)c1OC 7.75%, CC(C)Sc1nc(N)nc2c1ncn2C1OC(CO)C(O)C1O (configuration not stated) -8.97%, COc1ccc(OC)c(Nc2nc3ccccc3n3cnnc23)c1 -5.88% [at 11.4 µM], CCOc1ccc(CNC(=O)CCc2c(C)nn(-c3ccc(N4CCCCC4)nn3)c2C)cc1 -24%, CCc1ccc(S(=O)(=O)Nc2cc3c(C(=O)OCc4ccccc4)c(C)oc3c3ccccc23)cc1 -19%, O=C(Nc1nnc(Cc2ccc(Cl)cc2)s1)c1ccncc1 -12.5%, Cc1ccc(C(=O)N2CC(=O)Nc3ccc(F)cc3C2c2ccc(F)cc2)cc1 (configuration not stated) -6.29%, Cc1ccc(NC(=O)C2CCCN2C(=O)OCc2ccccc2)cc1C (configuration not stated) -3.78%, Cc1c(Cl)cccc1NC(=O)C(=O)NCCc1csc2nc(-c3ccccc3F)nn12 -13.7%, COCCCn1c(SCC(=O)Nc2ccccc2)nnc1-c1ccncc1 -24.6%, COc1ccc(/C=N/NC(=O)C2CC2)c(OC)c1OC -1.92%, COc1ccccc1-c1nc(C(F)(F)F)c(OC)o1 -7.87% [at 57.1 µM], O=C(Nc1ccc(OC(F)(F)F)cc1)C1CCCN(S(=O)(=O)c2ccc(Br)s2)C1 (configuration not stated) -1.71%, c1ccc(Cn2nnc3c(N4CCCCC4)ncnc32)cc1 16.3%, CCc1nn(CCCC(=O)NCc2ccccc2OC)c(=O)c2cc3occc3n12 4.03%, Cc1cc(C)c2oc(C(=O)Nc3ccc(S(=O)(=O)N4CCCCCC4)cc3)cc(=O)c2c1 -16.3%, CC(C)c1ccc(Cc2nnc(NCCCO)[nH]c2=O)cc1 -11.2%, CC1CC(C)CN(CCOc2cccc3ccccc23)C1 (configuration not stated) -25.8%, COc1ccc(OC)c(NC(=O)CN2CCCN(Cc3cc(C)ccc3C)S2(=O)=O)c1 4.14%, COc1ccccc1CNC(=O)CCCCn1c(=O)c2ccccc2n(CC(=O)Nc2cc(Cl)ccc2C)c1=O -10.9%, CCOc1ccc(C2c3[nH]c4ccccc4c3CCN2Cc2cn(CC)nc2C)cc1 (configuration not stated) -29.1%, CCCCOC(=O)CSc1ncnc2sc3c(c12)CCC(C)C3 (configuration not stated) 67.1%, O=C(NCCS(=O)(=O)N1CCN(c2ccc(F)cc2)CC1)c1ccccc1Br -16.6%, COc1cc(/C=C2\C(=N)N3N=C(CC(=O)N4CCOCC4)SC3=NC2=O)cc(OC)c1OC -13%, COc1cc(NC(=O)CCn2nc(C)cc2C)cc(OC)c1OC -5%, CCCn1ccc2c(OCC(=O)NCc3ccc(F)cc3)cccc2c1=O 4.22%, Cc1ccc(Cl)cc1N(C)C(=O)Cn1nc(Cc2cccnc2)c2ccccc2c1=O -28.5%, CCOc1ccc(C2C(=O)N(C3CCCCC3)CC(=O)N2CCC2=CCCCC2)cc1OC (configuration not stated) -12.8%, OC(COc1ccc(CN2CCSCC2)cc1)CN1CCCCC1 (configuration not stated) -8.63%, COc1ccc(SCc2cc(=O)c3ccc(C)c(C)c3[nH]2)cc1 -22.7%, Cc1cccc(NC(=O)CSC(N)=O)c1C -8.89%, CC(C)CC(=O)NC(=S)NNC(=O)c1cccc([N+](=O)[O-])c1 -17.9%, Cc1ccccc1CNC(=O)c1ccc(NC(=O)N2CCCCc3ccccc32)cc1 -8.67%, O=C(Cc1ccccc1)NNC(=O)C1CCN(c2ncccn2)CC1 2.84%, COc1ccc(NC(=O)c2cc3cc(C)ccc3n2C)cc1 -2.32%, CCn1c2c(c(=O)n3ncc(C(=O)N4CCN(c5ccccc5)CC4)c13)CN(Cc1ccc(OC)cc1)CC2 -16.6%, Cc1cc(C)c(/C=C/c2onc(C)c2S(=O)(=O)N2CCC(C(=O)Nc3ccc(Cl)cc3C)CC2)c(C)c1 -1.92%, CCc1nn(CC(=O)NCC(C)c2ccccc2)c(=O)c2cc3occc3n12 (configuration not stated) 1.34%, CCCN(CCC)S(=O)(=O)c1ccc(C(=O)Nc2sc3c(c2C(=O)OC)CCN(CC)C3)cc1 -9.17%, COc1cc2ccccc2cc1C(=O)Nc1cccc(-c2nc3ccccc3o2)c1 -10.8%, CCCS(=O)(=O)Nc1cccc(-c2cn3ccsc3n2)c1 -14.9%, Cc1ccc(F)cc1NC(=O)CCSc1nc(-c2ccco2)cc(C(F)(F)F)n1 -14.1%, CCOc1cccc(NC(=O)c2ccc(F)c(S(=O)(=O)N(CC)c3cccc(C)c3)c2)c1 4.89%, COc1cccc(OC)c1OCCN1CCN(C(=O)c2ccco2)CC1 -15% [at 57.1 µM]

Potency, active:
C=CC(=O)Nc1ccc(Nc2ccnc(Nc3ccc(N4CCN(C)CC4)cc3)n2)cc1 31.6 µM, COc1ccccc1N1CCN(Cc2ccc(OC)c3ccccc23)CC1 3.16 µM, c1ccc(-c2nnc3n2NC(c2ccc4c(c2)OCO4)S3)cc1 (configuration not stated) 22.4 µM, CCN1CCN(C(c2cccnc2)c2cc(Cl)c3cccnc3c2O)CC1 (configuration not stated) 17.8 µM, CC(C)=CCCC1(C)C=Cc2c(ccc3c2[nH]c2cc(O)c(C)cc23)O1 (configuration not stated) 44.7 µM, Cc1ccc(C)c(NC(=S)NNC(=S)Nc2ccc(C(C)C)cc2)c1 56.2 µM, O=C(CSc1nccn1-c1ccc(F)cc1)Nc1cccc2ccccc12 28.2 µM, CCOc1ccc(Nc2nc(Cl)nc(N3CCN(c4ccc(OC)cc4)CC3)n2)cc1 44.7 µM, CCN(CC)/[N+]([O-])=N/Oc1cc(O/[N+]([O-])=N/N2CCCC2CO)c([N+](=O)[O-])cc1[N+](=O)[O-] (configuration not stated) 20 µM, COCCCNCCOCCOc1ccc(Cl)cc1Br 1.78 µM, COc1ccccc1-n1ccnc(SCC(=O)NC2CCCCC2)c1=O 35.5 µM, CCCCC(=O)NC(c1ccc(OC)c(OC)c1)c1ccc2cccnc2c1O (configuration not stated) 56.2 µM, Nc1ccc2nc3c(=O)[nH]c(=S)[nH]c3nc2c1 2.51 µM, Oc1cc2c(cc1O)CN(C(=S)NCCc1ccc(Cl)cc1)CCC2 44.7 µM, Clc1ccccc1CSc1nnc(-c2ccco2)c(-c2ccco2)n1 22.4 µM, C/C=C/c1ccc(OCC(O)CN2CCCCCCC2)c(OC)c1 (configuration not stated) 3.16 µM, C/C(=N\NC(=O)c1ccccc1F)c1ccccn1 35.5 µM, COc1cccc(OC)c1C(=O)N1CCN(Cc2cccnc2)CC1 5.01 µM, O=C1CSC(=S)N1/N=C/c1ccc(O)c([N+](=O)[O-])c1 20 µM
